Experimental data from ChEMBL document CHEMBL4513135, “CO-ADD screening of IQOG CSIS (Spain) compounds”.
Results with a measured potency or affinity are listed apart.

System: Klebsiella pneumoniae
Settings: Concentration 32 ug.mL-1; ASSAY_TEST Inhibition of Bacterial Growth; detection method Absorption (OD600); MEDIA CAMHB; plate type 384well; NBS; CORNING #3640; time 18 hr

Going from COc1nc2nc3c(c(N)c2cc1C#N)CCCC3.Cl to CC1CC(=O)Nc2c1c(Cl)nc1nc3c(c(N)c21)CCCC3 (stereo not given), the Inhibition rises from 10.99% to 13.46%.

First: Cc1nc(Nc2ccccc2)c2c(C)nn(-c3ccccc3)c2n1
Second: c1ccc(-c2nc3c4cnn(-c5ccccc5)c4ncn3n2)cc1
The Inhibition of the first is lower: -3.39% for the first, 10.22% for the second.

Compared with Nc1c2c(nc3c1C(c1c(Cl)cccc1Cl)c1ccc4ccccc4c1O3)CCCC2 (stereo not given), CCOC(=O)C1=C(C)Oc2nc3c(c(N)c2C1c1ccccc1OC)CCC3 (stereo not given) is higher in Inhibition: 14.02% for the first, 16.69% for the second.

First: COc1ccc2c(ccn2C)c1
Second: COc1nc2ccccc2cc1C=O
The Inhibition of the first is higher: 14.15% for the first, -3.66% for the second.

Compared with CCOC(=O)C1=C(C)OC(N)=C(C#N)C1c1ccc(OC)cc1 (stereo not given), COc1ccc(C2C(C#N)=C(N)Oc3ccc4ccccc4c32)cc1 (stereo not given) is lower in Inhibition: 14.63% for the first, 8.69% for the second.

Going from COc1ccc(-c2cc(-c3cc4c(C)cc(C)cc4nc3Cl)cc(=O)[nH]2)cc1 to COc1ccc(-c2cc(-c3ccccc3)c(C#N)c(N)n2)cc1, the Inhibition falls from 4.51% to -4.32%.

First: COC(=O)C(=Cc1ccc(OC)cc1)NC(=O)c1ccccc1
Second: CC(=O)O[C@H]1CC[C@H](NC(=O)c2ccccc2)CC1
The Inhibition of the first is higher: 13.3% for the first, 10.24% for the second.

Going from C#CCN(C)Cc1cc2cc(OCOc3ccc4c(c3)cc(CN(C)CC#C)n4C)ccc2n1C to Cn1c(C(=O)NCc2ccccc2)cc2cc(OCCCC3CCN(Cc4ccccc4)CC3)ccc21, the Inhibition rises from 2.59% to 8.4%.

First: C=CCNc1[nH]c2ccc(O)cc2c1C#N
Second: CCOC(=O)c1c[nH]c2ccc(OCc3ccccc3)cc12
The Inhibition of the first is lower: 7.13% for the first, 12.72% for the second.

Compared with CC(C)(C)OC(=O)Nc1ccc(Cl)cn1, Cc1cnc2ccc(Cl)cn12 is higher in Inhibition: 13.6% for the first, 22.77% for the second.

First: N#Cc1c(N)nc2c(c1-c1ccccc1)CN(Cc1ccccc1)CC2
Second: N#Cc1cc2c(N)c3c(nc2nc1Cl)CCN(Cc1ccccc1)C3
The Inhibition of the first is higher: 16.71% for the first, 13.32% for the second.

First: C=C1CN(C)c2c(C#N)c(-c3ccccc3)c(C#N)c(=N)n21
Second: N#Cc1c(Cl)nc(Cl)c(C#N)c1-c1ccccc1
The Inhibition of the first is lower: 8.43% for the first, 19.31% for the second.

Compared with CCCCCCC(C)NNC(=O)c1cc2ccccc2[nH]1 (stereo not given), O=C(O)c1cc2ccccc2[nH]1 [INDOLE-2-CARBOXYLIC ACID] is higher in Inhibition: -31.72% for the first, 1.67% for the second.

First: O=C1SC(SCc2ccccc2)=NC1=Cc1cccc(OCc2ccccc2)c1
Second: CC(=O)n1cc(/C=C2\N=C(c3ccccc3)OC2=O)c2ccccc21
The Inhibition of the first is lower: -15.18% for the first, 0.98% for the second.

Compared with CC#CCN(Cc1ccccc1)c1nc(N)c(C#N)cc1C#N, C#CCNc1nc(NCCC2CCN(Cc3ccccc3)CC2)c(C#N)cc1C#N is higher in Inhibition: -9.03% for the first, -4.95% for the second.

Compared with Br.C#CCNCc1ccccc1, O=C(Cc1c[nH]c2ccccc12)NNCc1ccccc1 is lower in Inhibition: 12.8% for the first, 1.88% for the second.

Going from COc1cccc(C2C(C#N)=C(N)Oc3ccc4ccccc4c32)c1 (stereo not given) to CN(C)c1nc(Cl)c(C#N)c(-c2ccccc2)c1C#N, the Inhibition falls from 12.24% to 5.58%.

Compared with Clc1ccc(-c2cn3ccccc3n2)cc1, CC1Cc2ccccc2N1/N=C/c1ccccc1 (stereo not given) is lower in Inhibition: 18.54% for the first, 2.26% for the second.

Going from O=C(Cc1c[nH]c2ccccc12)NN=C1CCCCCC1 to Nc1c2c(nc3nc4ccccc4nc13)CCCC2, the Inhibition rises from -21.31% to -2.37%.

First: Cc1ccc(-c2c(C#N)c(N)nc3c2S(=O)(=O)OC3(C)C)cc1
Second: C#CCN(C)c1cc(Cl)nc(N)n1
The Inhibition of the first is lower: 10.18% for the first, 16.87% for the second.
